Assay results as given in ChEMBL document CHEMBL4296182, “CO-ADD screening of NIH NCI Diversity Set V”.
For part of these data: Results with a measured potency or affinity are listed apart.

Columns and labels:
Staphylococcus aureus = experiment: Antibacterial activity against Staphylococcus aureus MRSA ATCC 43300 (CO-ADD:GP_020); MIC in CAMBH media using NBS plates, by Resazurin F(560/590); assay type: functional; settings: Concentration 20 uM, ASSAY_TEST Inhibition of Bacterial Growth, detection method Resazurin, Fluorescence (ex560/em590), MEDIA CAMHB, plate type 384well, CORNING #3640, time 18 hr
Acinetobacter baumannii = experiment: Antibacterial activity against Acinetobacter baumannii ATCC 19606 (CO-ADD:GN_034); MIC in CAMBH media using NBS plates, by Resazurin F(560/590); assay type: functional; settings: Concentration 20 uM, ASSAY_TEST Inhibition of Bacterial Growth, detection method Resazurin, Fluorescence (ex560/em590), MEDIA CAMHB, plate type 384well, CORNING #3640, time 18 hr
Escherichia coli = experiment: Antibacterial activity against Escherichia coli ATCC 25922 (CO-ADD:GN_001); MIC in CAMBH media using NBS plates, by Resazurin F(560/590); assay type: functional; settings: Concentration 20 uM, ASSAY_TEST Inhibition of Bacterial Growth, detection method Resazurin, Fluorescence (ex560/em590), MEDIA CAMHB, plate type 384well, CORNING #3640, time 18 hr
Klebsiella pneumoniae = settings: Concentration 20 uM; ASSAY_TEST Inhibition of Bacterial Growth; detection method Absorption (OD600); MEDIA CAMHB; plate type 384well; NBS; CORNING #3640; time 18 hr
Candida albicans = settings: 20 µM
Cryptococcus neoformans = settings: Concentration 20 uM; ASSAY_TEST Inhibition of Fungal Growth; detection method Resazurin; Absorption (OD600-OD570); plate type 384well; NBS; CORNING #3640

Compound `C1=CC2(C=C1)OC21CCC2(C=CC3(C2)OC3C2CCCCC2)CC1` (stereo not given) has an Inhibition (Staphylococcus aureus) of -4.93%, an Inhibition (Acinetobacter baumannii) of 2.41% and an Inhibition (Escherichia coli) of 4.97%. For the same compound, the Inhibition (Klebsiella pneumoniae) was -0.69%, the Inhibition (Candida albicans) was 1.23% and the Inhibition (Cryptococcus neoformans) was -15.19%.
In the case of `CCOC(=O)CCC1(C(=O)OC)C(=O)CCCCC/C=C/1C(=O)OC` (stereo not given), the Inhibition (Staphylococcus aureus) is reported as 9.69%, the Inhibition (Acinetobacter baumannii) is reported as 9.62% and the Inhibition (Escherichia coli) is reported as -17.88%. It also gave an Inhibition (Klebsiella pneumoniae) of 8.19%, an Inhibition (Candida albicans) of 7.46% and an Inhibition (Cryptococcus neoformans) of 18.91%.
Compound `Nc1ncnc(N2CCOCC2)n1` has an Inhibition (Staphylococcus aureus) of -3.61%, an Inhibition (Acinetobacter baumannii) of -4.78% and an Inhibition (Escherichia coli) of -0.51%. For the same compound, the Inhibition (Klebsiella pneumoniae) was 0.72%, the Inhibition (Candida albicans) was 2.01% and the Inhibition (Cryptococcus neoformans) was -5.84%.
With `CSc1cccc(NC(=O)Nc2ccccc2C(N)=O)c1` the Inhibition (Staphylococcus aureus) was 1.7%, the Inhibition (Acinetobacter baumannii) was 10.06% and the Inhibition (Escherichia coli) was 13.89%. The Inhibition (Klebsiella pneumoniae) was 12.71%, the Inhibition (Candida albicans) was -0.32% and the Inhibition (Cryptococcus neoformans) was -13.91%.
For `COc1ccc2c(c1)c1ccc3c(c1n2C)C(=O)C=CC3=O`, the Inhibition (Staphylococcus aureus) was -28.89%, the Inhibition (Acinetobacter baumannii) was 3.5% and the Inhibition (Escherichia coli) was -18.56%. It also gave an Inhibition (Klebsiella pneumoniae) of 4.14%, an Inhibition (Candida albicans) of 7% and an Inhibition (Cryptococcus neoformans) of 0.4%.
Compound `Clc1ccc(Nc2nnc(-c3ccc4c(c3)OCO4)o2)cc1` has an Inhibition (Staphylococcus aureus) of -8.18%, an Inhibition (Acinetobacter baumannii) of 6.42% and an Inhibition (Escherichia coli) of 9.52%. The Inhibition (Klebsiella pneumoniae) was 10.29%, the Inhibition (Candida albicans) was 4.12% and the Inhibition (Cryptococcus neoformans) was 44.25%.
In the case of `Cn1c(=O)c2nc(N3CCCCC3)[nH]c2n(C)c1=O`, the Inhibition (Staphylococcus aureus) is reported as 0.06%, the Inhibition (Acinetobacter baumannii) is reported as -5.37% and the Inhibition (Escherichia coli) is reported as 9.83%. For the same compound, the Inhibition (Klebsiella pneumoniae) was 1.37%, the Inhibition (Candida albicans) was -1.65% and the Inhibition (Cryptococcus neoformans) was -9.97%.
`COc1cc(C2NC(=O)C(C#N)=C(Nc3cccc(C)c3)S2)ccc1O` (stereo not given) gave an Inhibition (Staphylococcus aureus) of 16.64%, an Inhibition (Acinetobacter baumannii) of 5.33% and an Inhibition (Escherichia coli) of 14.44%. The Inhibition (Klebsiella pneumoniae) was 11.49%, the Inhibition (Candida albicans) was 1.94% and the Inhibition (Cryptococcus neoformans) was -8.18%.
`CC(C)c1ncc(CO)n1Cc1c(Cl)cccc1Cl` showed an Inhibition (Staphylococcus aureus) of 10.51%, an Inhibition (Acinetobacter baumannii) of 3.11% and an Inhibition (Escherichia coli) of 9.5%. The Inhibition (Klebsiella pneumoniae) was 7.27%, the Inhibition (Candida albicans) was 0.71% and the Inhibition (Cryptococcus neoformans) was -9.37%.
`CCCCC[C@H](O)/C=C/[C@@H]1[C@@H](C/C=C\CCCC(=O)O)[C@@H](O)C[C@H]1O.NC(CO)(CO)CO` [DINOPROST TROMETHAMINE] was tested, and the Inhibition (Staphylococcus aureus) was 12.44%, the Inhibition (Acinetobacter baumannii) was -5.18% and the Inhibition (Escherichia coli) was 11.57%. It also gave an Inhibition (Klebsiella pneumoniae) of 16.21%, an Inhibition (Candida albicans) of -0.17% and an Inhibition (Cryptococcus neoformans) of -7.36%.
`CCCCN1C(=O)CC(C(=O)OCC)=C1C` showed an Inhibition (Staphylococcus aureus) of -5.09%, an Inhibition (Acinetobacter baumannii) of -15.76% and an Inhibition (Escherichia coli) of -0.5%. The Inhibition (Klebsiella pneumoniae) was -4.24%, the Inhibition (Candida albicans) was 1.93% and the Inhibition (Cryptococcus neoformans) was -4.18%.
`C/C(=N\O)[C@H]1CC[C@H]2[C@@H]3CC[C@@H]4C/C(=N/O)CC[C@]4(C)[C@H]3[C@@](C)(O)C[C@]12C` was tested, and the Inhibition (Staphylococcus aureus) was 13.92%, the Inhibition (Acinetobacter baumannii) was 2.13% and the Inhibition (Escherichia coli) was 6.69%. The Inhibition (Klebsiella pneumoniae) was 4.28%, the Inhibition (Candida albicans) was 2.6% and the Inhibition (Cryptococcus neoformans) was -11.49%.
`CC(=O)Nc1nc(C)c(CCC2OCCO2)c(O)n1` gave an Inhibition (Staphylococcus aureus) of 4.85%, an Inhibition (Acinetobacter baumannii) of 12.66% and an Inhibition (Escherichia coli) of -15.79%. The Inhibition (Klebsiella pneumoniae) was 16.29%, the Inhibition (Candida albicans) was 5.32% and the Inhibition (Cryptococcus neoformans) was 22%.
`COC(=O)Cc1[nH]c(S)nc1C(=O)OC` was tested, and the Inhibition (Staphylococcus aureus) was -11.54%, the Inhibition (Acinetobacter baumannii) was 1.23% and the Inhibition (Escherichia coli) was -12.23%. The Inhibition (Klebsiella pneumoniae) was 0.59%, the Inhibition (Candida albicans) was 1.43% and the Inhibition (Cryptococcus neoformans) was 19.86%.
`Clc1c(Cl)c(Cl)c2[nH]nnc2c1Cl` showed an Inhibition (Staphylococcus aureus) of -10.41%, an Inhibition (Acinetobacter baumannii) of -8.91% and an Inhibition (Escherichia coli) of 8.31%. The Inhibition (Klebsiella pneumoniae) was 1.32%, the Inhibition (Candida albicans) was 18.5% and the Inhibition (Cryptococcus neoformans) was -10.27%.
`O=C1C(Cl)=C(O)C2(Cl)C(Cl)=C(Cl)C12Cl` (stereo not given) gave an Inhibition (Staphylococcus aureus) of 15.05%, an Inhibition (Acinetobacter baumannii) of 13.34% and an Inhibition (Escherichia coli) of 5.55%. For the same compound, the Inhibition (Klebsiella pneumoniae) was 11.98%, the Inhibition (Candida albicans) was 9.34% and the Inhibition (Cryptococcus neoformans) was -12.02%.
In the case of `Oc1ccc(Cc2ccc(Cl)cc2)c(O)c1`, the Inhibition (Staphylococcus aureus) is reported as 10.37%, the Inhibition (Acinetobacter baumannii) is reported as -6.86% and the Inhibition (Escherichia coli) is reported as 10.87%. For the same compound, the Inhibition (Klebsiella pneumoniae) was 7.26%, the Inhibition (Candida albicans) was -0.85% and the Inhibition (Cryptococcus neoformans) was -7.42%.
Work on `Cn1c(CO)cnc1-c1ccccc1` yielded an Inhibition (Staphylococcus aureus) of 2.4%, an Inhibition (Acinetobacter baumannii) of 0.07% and an Inhibition (Escherichia coli) of -8.68%. For the same compound, the Inhibition (Klebsiella pneumoniae) was 2.59%, the Inhibition (Candida albicans) was 2.13% and the Inhibition (Cryptococcus neoformans) was -3.98%.
In the case of `O=C1c2cccc(Oc3ccccc3)c2C(=O)c2cccc(Oc3ccccc3)c21`, the Inhibition (Staphylococcus aureus) is reported as 12.36%, the Inhibition (Acinetobacter baumannii) is reported as 6.18% and the Inhibition (Escherichia coli) is reported as -1.53%. For the same compound, the Inhibition (Klebsiella pneumoniae) was 10.6%, the Inhibition (Candida albicans) was 2.19% and the Inhibition (Cryptococcus neoformans) was -5.27%.
Work on `Cn1cnc([N+](=O)[O-])c1Sc1nnc(-c2cccnc2)n1C` yielded an Inhibition (Staphylococcus aureus) of 12.02%, an Inhibition (Acinetobacter baumannii) of 15.57% and an Inhibition (Escherichia coli) of -1.31%. The Inhibition (Klebsiella pneumoniae) was 17.06%, the Inhibition (Candida albicans) was 6.51% and the Inhibition (Cryptococcus neoformans) was -6.62%.
In the case of `CC1=C(C#N)C(C)(C)C(C#N)=C(C)N1`, the Inhibition (Staphylococcus aureus) is reported as 13.81%, the Inhibition (Acinetobacter baumannii) is reported as -13.23% and the Inhibition (Escherichia coli) is reported as 8.21%. It also gave an Inhibition (Klebsiella pneumoniae) of 8.84%, an Inhibition (Candida albicans) of 0.55% and an Inhibition (Cryptococcus neoformans) of -14.16%.
Compound `O=C(/C=C\c1ccc(O)c(O)c1)OC1C(O)CC(OC(=O)/C=C/c2ccc(O)c(O)c2)(C(=O)O)CC1O` (stereo not given) has an Inhibition (Staphylococcus aureus) of 21.21%, an Inhibition (Acinetobacter baumannii) of -10.3% and an Inhibition (Escherichia coli) of 9.77%. The Inhibition (Klebsiella pneumoniae) was 14%, the Inhibition (Candida albicans) was -2.85% and the Inhibition (Cryptococcus neoformans) was -1.87%.
`C=CCN=C(NC#N)SC` showed an Inhibition (Staphylococcus aureus) of -6.06%, an Inhibition (Acinetobacter baumannii) of -0.66% and an Inhibition (Escherichia coli) of -1.07%. The Inhibition (Klebsiella pneumoniae) was 5.62%, the Inhibition (Candida albicans) was -0.02% and the Inhibition (Cryptococcus neoformans) was 0.87%.
In the case of `CNC1(C(N)=O)CCNCC1`, the Inhibition (Staphylococcus aureus) is reported as 10.6%, the Inhibition (Acinetobacter baumannii) is reported as -11.41% and the Inhibition (Escherichia coli) is reported as 16.83%. For the same compound, the Inhibition (Klebsiella pneumoniae) was 15.69%, the Inhibition (Candida albicans) was -0.33% and the Inhibition (Cryptococcus neoformans) was -6.49%.
For `O=[N+]([O-])c1ccc(-c2ncc(-c3ccc(Br)cc3)o2)cc1`, the Inhibition (Staphylococcus aureus) was 5.59%, the Inhibition (Acinetobacter baumannii) was 6.16% and the Inhibition (Escherichia coli) was 2.7%. The Inhibition (Klebsiella pneumoniae) was 5.71%, the Inhibition (Candida albicans) was 5.85% and the Inhibition (Cryptococcus neoformans) was -3.69%.
